# Sampled rows, rich in hits. Any-hit rate of the full collection: about 1.1%.
# LmPK inh – blocks Leishmania mexicana pyruvate kinase activity. purified LmPK, Kinase-Glo ATP luminescence, 1 h. Q27686. AID 1721. 0.37% of 290,000 active. Potency, µM (titrated, usually from 57.5 µM), inactives show top-dose activity change, negative = inhibition, actives largely listed as inhibitors; further: on the % scale 0 is the no-effect control and ±100 the full control effect
#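 0.1 nM LmPK, 0.5 mM PEP, 0.1 mM ADP; 50 mM imidazole pH 7.2, 7 mM MgCl2, 50 mM KCl; 1 h RT. Kinase-Glo luminescence readout, normalized to no-enzyme (full inhibition) and uninhibited wells.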
# RE007 growth inh – less growth of the S. pombe RE007 Vpr strain | 0.21% of 360,000 active | S. pombe RE007 Vpr strain, BacTiter-Glo ATP luminescence, 24 h | Potency, µM (highest dose often 92.2 µM), inactives show top-dose activity change, negative = less growth, actives largely listed as inhibitors; active means well fitted falling curve with a large enough effect; inconclusive means small, poorly fitted or top-dose-only effect; inactive means no such curve, though single readings can be large or run the other way; further: on the % scale 0 is the no-effect control and ±100 the full control effect; nearly all actives have a fitted effect of over 50% in size
#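 Fission yeast strain RE007, carrying one chromosomally integrated HIV-1 vpr copy, was seeded at OD 0.01 in PMG+AL medium with 23 nL pinned compound. After 24 h at 30 °C and 99% humidity, viability was read by BacTiter-Glo luminescence.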
# Tb PYK inh – blocks Trypanosoma brucei pyruvate kinase; Q57TT1; TbPYK enzyme, Kinase-Glo Plus ATP luminescence, 45 min; Potency, µM (doses to about 76.8 µM), inactives show top-dose activity, negative = inhibition, most hits filed as inhibitors; 0.12% of 410,000 active; AID 624173; further: on the % scale 0 is the no-effect control and ±100 the full control effect; nearly all actives have a fitted effect of over 50% in size
#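 T. brucei PYK with substrate was exposed to pin-transferred compounds across a concentration series, then started with 130 uM ADP (final). After 45 min at room temperature, Kinase-Glo Plus luminescence was read, normalized and curve-fitted.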
# SARS PLpro yeast – blocks SARS-CoV papain-like protease in a yeast assay; Potency, µM (doses to about 32.9 µM), inactives show top-dose activity, positive = growth rescue, hits mostly activators; 0.19% of 330,000 active; S. cerevisiae expressing SARS-CoV PLpro, growth rescue; AID 485353; calls by dose curve; further: 0% is about no effect; nearly all actives have a fitted effect of over 55% in size
# Giardia FBPA inh – inhibitors of Giardia lamblia fructose-1,6-bisphosphate aldolase; A8B2U2; purified Giardia FBPA; Potency, µM (doses to about 59.6 µM), inactives show at the highest dose activity, negative = inhibition, most hits filed as inhibitors; 0.71% of 290,000 active; AID 2451; further: on the % scale 0 is the no-effect control and ±100 the full control effect; nearly all actives have a fitted effect of over 55% in size
# Target sequence (A8B2U2 whole entry, looked up): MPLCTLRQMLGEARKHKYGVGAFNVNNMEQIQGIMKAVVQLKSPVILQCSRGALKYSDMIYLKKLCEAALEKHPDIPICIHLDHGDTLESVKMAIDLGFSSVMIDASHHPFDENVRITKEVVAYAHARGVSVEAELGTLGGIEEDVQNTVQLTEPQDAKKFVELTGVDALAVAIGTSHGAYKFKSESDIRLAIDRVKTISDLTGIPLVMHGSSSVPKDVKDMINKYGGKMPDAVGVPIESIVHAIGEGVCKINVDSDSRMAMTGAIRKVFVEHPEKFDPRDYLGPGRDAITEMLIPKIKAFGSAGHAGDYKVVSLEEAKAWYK
#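 40 nM FBPA preincubated 10 min at RT with compound (up to 57.5 uM final), then substrate plus GAPDH/TPI/NAD/arsenate coupling and diaphorase/resazurin added. Fluorescence read after 20 min at RT, 525/598 nm.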
# An asterisk follows results filed as active; ? = inconclusive; . = not tested or not shown; [ ] = dose if it differs, or a comment. Unless noted, the call rests on the fitted dose curve; in most records, active means well fitted curve in the direction sought with a large enough effect; inconclusive means small, poorly fitted or top-dose-only effect, or another doubt; inactive means no such curve, though single readings can be large; an effect the other way counts as inactive or inconclusive. Potency means the concentration at half of the fitted maximal effect.
SMILES,LmPK inh,RE007 growth inh,Tb PYK inh,SARS PLpro yeast,Giardia FBPA inh
Oc1ccc(/C=N/NC(=S)Nc2cccnc2)c(O)c1O,-6%,-18%,?,24%,7.1µM*
Cc1ccc2nc(N(CCCN(C)C)C(=O)c3ccc4ncsc4c3)sc2c1,2%,4%,25µM*,-14%,-21%
COC(=O)c1ccc(-c2ccc(C(c3c(C)[nH][nH]c3=O)c3c(C)[nH][nH]c3=O)o2)cc1,-2%,7%,-19%,-8%,4.5µM*
CC(C)c1cc[n+](-c2nc([O-])sc2C=O)cc1,-1%,-17%,28µM*,1%,?
O=C1NC(=S)N(Cc2ccco2)C(=O)/C1=C\c1cccs1,17%[11.5 µM],.,.,2%,16µM*
CCCCN(C(=O)CSc1nnc(-c2ccc(OC)cc2)n1C(C)C)c1c(N)n(Cc2ccccc2)c(=O)[nH]c1=O,4%,1%,-4%,-11%,8%
O=c1c2cc([N+](=O)[O-])ccc2sn1-c1ccccc1,.,5.6µM*,4.5µM*,.,.
Cc1c(Cl)c([N+](=O)[O-])nn1CC(=O)N1CCCc2ccccc21,3%,-6%,1%,6%,0%
O=C(O)CCCNc1cc(N2CCC3(CC2)OCCO3)c2noc3c2c1C(=O)c1ccccc1-3,?,.,.,-3%,?
CNc1cc(-c2ccccc2C(F)(F)F)ncn1,.,.,.,.,-2%
CC12CC3CC(C)(C1)CC(C(=O)NC1=NCCS1)(C3)C2,3%,5.6µM*,-8%,-12%,0%
O=C(Nc1ccccc1C(F)(F)F)c1cc(-c2ccc3c(c2)OCCO3)on1,.,.,1%,.,.
COc1ccc2c(c1)c1c(c(=O)n(-c3cccc(Cl)c3)c(=O)n1C)n2C,.,.,0%,.,.
CC(C)NC(=O)C1CCC(Cn2c(=O)c3sccc3n(CC(=O)NCc3ccccc3)c2=O)CC1 (stereo unspecified),.,.,-7%,.,.
CC(=O)Oc1cc(-c2coc3cc(OC(C)=O)c(OC(C)=O)c(OC(C)=O)c3c2=O)cc(OC(C)=O)c1OC(C)=O,.,.,.,.,5.6µM*
CCOC(=O)C1CCN(C(=O)Cn2c(-c3cccs3)cc3cc(Cl)ccc32)CC1,.,.,0%,.,.
Cc1cc(C)nc(NS(=O)(=O)c2ccc(NC(=S)NC(=O)C(C)(C)C)cc2)n1,3%,-22%,4%,4%,1%
CCOc1ccc(CNc2ncc(-c3ccccc3)n2C)cc1,-4%,-16%,-5%,-8%,?
COc1ccc(CN2CCN(Cc3ccccc3)CC2)c(OC)c1,2%,7%,2%,0%,-1%
Cc1ccc(OCc2nc(-c3ccccn3)no2)c(Br)c1,16µM*,-14%,-3%,-15%,0%
O=C(NC(=S)Nc1cccnc1)c1cccc(Br)c1,-4%,-3%,8%,-8%,?
COc1cccc(/C=C2/CCC(CN(C)C)C2=O)c1 (stereo unspecified),.,8.9µM*,-23%,.,.
c1ccc(-c2ccccc2OCCOCCN2CCOCC2)cc1,-1%,-11%,17%,0%,14µM*
Cc1ccc2sc(NNC(=O)c3cc(=O)c4ccccc4o3)nc2c1C,0%,-15%,-22%,-6%,22µM*
N#Cc1ccc2sn(-c3ccccc3)c(=O)c2c1,.,7.9µM*,4µM*,.,.
SMILES,LmPK inh,RE007 growth inh,Tb PYK inh,SARS PLpro yeast,Giardia FBPA inh
O=C1[C@@H]2C(c3cccnc3)=NO[C@@H]2C(=O)N1c1ccc2ccccc2c1,-2%,14µM*,-8%,-6%,-3%
CCn1c(-c2csc(C(C)C)c2)n[nH]c1=S,-24%,14%,-61%,-3%,9%
CCC(C)NC(=O)C1CCN(C(=O)c2cc3sccc3n2Cc2ccc(Cl)cc2)CC1 (stereo unspecified),.,.,-14%,.,.
CNC(CC(=O)c1ccc([N+](=O)[O-])cc1)C(Cl)(Cl)Cl (stereo unspecified),-11%,13µM*,13µM*,-107%,-28%
CSc1nsc(/C=C/Nc2ccc(O)cc2C)c1C#N,-7%,-18%,-12%,0%,18µM*
CCn1c(=O)cc(SCC(=O)NCc2ccc(Cl)cc2)c2ccccc21,.,.,-9%,.,.
O=C1C(Cl)=C(N2CCCCC2)C(=O)C(Cl)=C1c1cnc(N2CCCCC2)s1,20µM*,-25%,?,-6%,7.1µM*
Nc1ccc(-c2nc3ccc(C(=O)O)cc3s2)cc1,?,-8%,?,-9%,-15%
CCn1cc(C(=O)OCC(=O)Nc2cccc(Cl)c2C)c(=O)c2ccc(C)nc21,.,.,7%,.,.
CC1(C)Cc2ccccc2C2=NNC(=O)C2=N1,-2%,10%,-1%,-2%,4.5µM*
O=C(O)c1ccccc1SC1CC(=O)N(c2ccccc2)C1=O (stereo unspecified),-3%,10µM*,1%,-80%,6%
CCOC(=O)c1c(NC(=O)c2cc(=O)c3ccc(C)cc3o2)sc(C)c1C,.,.,2%,.,.
Oc1c(C=Nc2ccc(Cl)cn2)sc2ccccc12,-5%,3%,-2%,-2%,5%
CC(=O)c1cccc(NC(=O)Cn2c(=O)oc3cc(S(=O)(=O)NC4CCCC4)ccc32)c1,.,.,2%,.,.
CN(CC(=O)N1CCOCC1)Cc1c(Cl)cccc1NC(=O)c1ccccc1,.,.,-5%,.,.
O=C1OC2(c3ccc(O)cc3Oc3cc(O)ccc32)c2ccccc21,.,.,4%,.,13%
CCc1ccc(/C=N/NC(=O)c2ccccn2)cc1,13µM*,-27%,-27%,-4%,-21%
Cc1ccc(CN2CCN(/N=C/c3ccccc3)CC2)cc1,0%,-1%,-10%,1%,3%
Clc1ncccc1-c1nnn(-c2ccccc2)n1,16µM*,-23%,-11%,-1%,4%
COc1cccc(N/N=C/c2cccc(Br)c2O)c1,-6%,4%,0%,-2%,-10%
COC1=CC(=O)C=C(OC)C1=O,.,-15%[18.4 µM],?,.,7.1µM*
CCCCn1c(NC(=O)c2ccco2)c(C(=O)OCC)c2nc3ccccc3nc21,1%,-7%,-11%,1%,5µM*
CCOC(=O)c1ccccc1NC(=O)CN1C(=O)CC(c2ccccc2)Sc2ccccc21 (stereo unspecified),.,.,2%,.,.
O=C1CC(c2cc(F)cc(F)c2)c2cc3c(cc2N1)OCO3 (stereo unspecified),.,.,5%,.,.
CC1(c2ccc([N+](=O)[O-])cc2)Nc2ccccc2S1 (stereo unspecified),2%,40µM*,-17%,-9%,-7%
Cc1cccn2cc(-c3ccc(F)cc3)nc12,16µM*,?,-12%,-3%,-5%
C/C(=C\C(=S)Nc1ccccc1)Nc1ccc2ccccc2c1,-4%,?,10%,-89%,2µM*
CC(C)CN1CN(Cc2ccco2)CNC1=S,-2%,9%,11%,6%,0%
Cc1nc2c(-c3ccc(F)cc3)c(C)nn2c(C)c1CCC(=O)NCc1cccc(Cl)c1,.,.,0%,.,.
O=C(O)c1cc[c]([Hg][Cl])cc1,.,?,18µM*,0%,?
